Here are results for 36 compounds from PubChem BioAssay (EPA / NIEHS).

Inconclusive results are not listed. Active and inactive are the calls of the source. The calls were made as follows, unless noted: active = hit-call score of the fitted dose curve at least 0.9, where 1 is the maximum; inconclusive = response in the unintended direction; inactive = score below 0.9.

One assay deals with human Retinoic Acid Receptor beta (RARb), RARB (gene 5915) (UniProt P10826). Briefly: ATG_RARb_TRANS: Attagene TRANS-FACTORIAL HepG2 Assay for human Retinoic Acid Receptor beta (AID 2283004).
human Retinoic Acid Receptor beta (RARb), RARB (gene 5915), sequence (P10826 whole entry, looked up): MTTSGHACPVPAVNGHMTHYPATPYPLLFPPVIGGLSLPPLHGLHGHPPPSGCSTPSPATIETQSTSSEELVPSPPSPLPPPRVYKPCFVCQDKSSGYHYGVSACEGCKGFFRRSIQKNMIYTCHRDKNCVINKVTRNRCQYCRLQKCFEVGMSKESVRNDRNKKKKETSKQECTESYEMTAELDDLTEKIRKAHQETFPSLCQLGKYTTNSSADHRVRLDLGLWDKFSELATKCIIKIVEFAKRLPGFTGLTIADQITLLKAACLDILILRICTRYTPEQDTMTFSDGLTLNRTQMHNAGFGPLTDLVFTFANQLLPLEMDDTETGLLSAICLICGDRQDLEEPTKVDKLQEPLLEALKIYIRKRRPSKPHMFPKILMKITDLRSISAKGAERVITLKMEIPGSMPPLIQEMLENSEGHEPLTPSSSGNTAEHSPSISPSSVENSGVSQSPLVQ
Settings: not given
The method in brief: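 HepG2 cells were transiently transfected with GAL4-UAS reporter units that report activity of exogenous chimeric NR-Gal4 proteins, then exposed to compound for 24 h. Reporter mRNA was quantified by RT-PCR with capillary electrophoresis fluorescence, as gain of signal over DMSO.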
As to `CC(C)(C)c1cc(Cc2cc(C(C)(C)C)c(O)c(C(C)(C)C)c2)cc(C(C)(C)C)c1O`, the compound was classed as inactive.
On the same count and under the same terms, in the case of `Brc1ccccn1` it was “inactive”; in that of `C[C@]12CC[C@H]3C(=CCc4cc(O)ccc43)[C@@H]1CCC2=O`, “inactive”.
As for `O=C1c2c(O)ccc(Nc3ccc(CCO)cc3)c2C(=O)c2c([N+](=O)[O-])ccc(O)c21`, the compound was classed as inactive.
With `O=c1[nH]cccc1O`, the compound was classed as inactive.
Turning to `CCOCN(C(=O)CS(=O)(=O)O)c1c(C)cccc1CC`, the outcome was inactive.
Still for that read-out and setting: in the case of `c1ccc(C[P+](c2ccccc2)(c2ccccc2)c2ccccc2)cc1` it was “inactive”; in that of `OCC1CCCO1` (stereo unspecified), “inactive”; in that of `C[Si](C)O[Si](C)C`, “inactive”.

A further assay deals with Retinoic acid receptor alpha (Homo sapiens) (UniProt P10276). Briefly: ATG_RARa_TRANS: Attagene TRANS-FACTORIAL HepG2 Assay for human Retinoic Acid Receptor alpha (RARa) (AID 2283005).
Retinoic acid receptor alpha (Homo sapiens), sequence (P10276 whole entry, looked up): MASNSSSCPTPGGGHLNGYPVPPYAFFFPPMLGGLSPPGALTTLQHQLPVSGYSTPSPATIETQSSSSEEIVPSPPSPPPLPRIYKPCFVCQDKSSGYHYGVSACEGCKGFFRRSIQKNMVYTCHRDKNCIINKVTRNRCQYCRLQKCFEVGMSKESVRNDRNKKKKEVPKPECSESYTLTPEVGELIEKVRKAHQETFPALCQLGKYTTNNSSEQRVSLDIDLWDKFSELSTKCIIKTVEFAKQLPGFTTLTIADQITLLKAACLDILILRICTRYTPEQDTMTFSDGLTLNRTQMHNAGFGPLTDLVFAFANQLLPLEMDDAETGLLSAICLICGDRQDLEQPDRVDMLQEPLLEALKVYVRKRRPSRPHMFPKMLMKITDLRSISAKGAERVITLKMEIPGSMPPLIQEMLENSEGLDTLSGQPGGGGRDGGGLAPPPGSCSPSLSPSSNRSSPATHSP
Settings: not given
The procedure, abridged: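 HepG2 transiently transfected with multiplex GAL4-UAS reporter units including a human RARa–GAL4 chimera; 24 h compound exposure. Reporter mRNA quantified by RT-PCR, 6-FAM labeling and capillary electrophoresis; gain of signal versus DMSO.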
Consider `Oc1ccc(C2(c3ccc(O)c(C4CCCCC4)c3)CCCCC2)cc1C1CCCCC1`, for which the compound was classed as inactive.
As for `N#CCCOCCC#N`, the compound was classed as inactive.
Turning to `CC(C)(C)c1cc(Cc2cc(C(C)(C)C)c(O)c(C(C)(C)C)c2)cc(C(C)(C)C)c1O`, the result was inactive.
Take `CCOC(OCC)OCC`: the outcome was inactive.
`O=S(=O)(O)CCC(F)(F)C(F)(F)C(F)(F)C(F)(F)F`: the outcome was inactive.
Still for that read-out and setting: the result for `C[C@]12CC[C@H]3C(=CCc4cc(O)ccc43)[C@@H]1CCC2=O` reads “inactive”.
Same read-out and setting: the result for `N#Cc1ccccc1O` reads “inactive”; that for `O=C1c2c(O)ccc(Nc3ccc(CCO)cc3)c2C(=O)c2c([N+](=O)[O-])ccc(O)c21`, “inactive”; that for `CC(=O)CCC(C)C`, “inactive”.
Regarding `O=c1[nH]cccc1O`, the call was inactive.
Consider `c1ccc(C[P+](c2ccccc2)(c2ccccc2)c2ccccc2)cc1`, for which the compound was classed as inactive.
In the case of `CCc1ccc(C)nc1`, the compound was called inactive.
Take `O=C1c2ccccc2C(=O)c2c(Cl)cccc21`: the compound was called inactive.
`CCC/C=C/CO`: the call was inactive.
The same measure, in the same setting: the result for `CC(=O)C=O` reads “inactive”.
For the compound `CCCCOC(=O)[C@H](C)O`, the compound was called inactive.

Read-out in the next assay: not listed separately
Briefly: BSK_3C_Proliferation: Cell Proliferation Assessment in the BioMAP Diversity Plus: 3C Assay (AID 2283006; active = hit-call score of the fitted dose curve at least 0.9, where 1 is the maximum; inactive = score below 0.9;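 as to AC50: potency may reflect either rise or fall in cell number versus DMSO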). To be noted: primary human endothelial cells (HUVEC). The method in brief: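 Human umbilical vein endothelial cells were grown sub-confluent and exposed to chemical for 48 h, then fixed with 10% TCA and stained with 0.1% sulforhodamine B; absorbance at 560 nm gave relative cell number, fitted bidirectionally against DMSO baseline.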
Turning to `O=S(=O)(O)CCC(F)(F)C(F)(F)C(F)(F)C(F)(F)F`, the outcome was inactive.
As to `C[C@]12CC[C@H]3C(=CCc4cc(O)ccc43)[C@@H]1CCC2=O`, the AC50 was 32.1 µM (active).
Turning to `O=C1c2c(O)ccc(Nc3ccc(CCO)cc3)c2C(=O)c2c([N+](=O)[O-])ccc(O)c21`, the AC50 was 20 µM (active).
In the case of `Brc1nc2ccccc2s1`, the outcome was inactive.
For `OCCCCC(F)(F)C(F)(F)C(F)(F)C(F)(F)F`, the outcome was inactive.

In another assay the target is Peroxisome proliferator-activated receptor gamma (Homo sapiens) (UniProt P37231). Briefly: ATG_PPARg_TRANS: Attagene TRANS-FACTORIAL HepG2 Assay for human Peroxisome Proliferator-activated Receptor-gamma (PPARg) (AID 2283007).
Peroxisome proliferator-activated receptor gamma (Homo sapiens), sequence (P37231 whole entry, looked up): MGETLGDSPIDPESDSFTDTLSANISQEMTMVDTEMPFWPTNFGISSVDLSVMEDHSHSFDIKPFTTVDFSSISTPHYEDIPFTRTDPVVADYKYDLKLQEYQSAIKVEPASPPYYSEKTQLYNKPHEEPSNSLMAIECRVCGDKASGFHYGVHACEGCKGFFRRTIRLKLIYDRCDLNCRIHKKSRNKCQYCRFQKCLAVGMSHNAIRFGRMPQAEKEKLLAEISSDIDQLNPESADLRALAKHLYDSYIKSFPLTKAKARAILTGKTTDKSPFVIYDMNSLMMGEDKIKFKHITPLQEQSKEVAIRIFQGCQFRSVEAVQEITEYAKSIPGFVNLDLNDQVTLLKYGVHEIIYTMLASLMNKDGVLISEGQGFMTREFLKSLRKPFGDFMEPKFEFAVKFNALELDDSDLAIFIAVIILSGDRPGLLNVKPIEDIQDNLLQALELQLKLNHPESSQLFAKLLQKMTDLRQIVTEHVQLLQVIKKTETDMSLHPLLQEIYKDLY
Settings: not given
The procedure, abridged: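 Liver-derived HepG2 cells expressing an exogenous NR-Gal4 chimera alongside GAL4-UAS reporter genes; 24 h exposure. Fluorescence of reporter RT-PCR products, separated by capillary electrophoresis, gives mRNA induction relative to DMSO.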
Turning to `CCOC(=O)C1CC(=O)C(=C(O)C2CC2)C(=O)C1` (stereo unspecified), the result was inactive.
With `CCCCCC/C=C/CCCCCCCC(=O)O`, the result was inactive.
In the case of `Oc1ccc(C2(c3ccc(O)c(C4CCCCC4)c3)CCCCC2)cc1C1CCCCC1`, the concentration at half-maximal activity (AC50) was 2.92 µM (active).
Regarding `N#CCCOCCC#N`, the compound was classed as inactive.
With `CCCCCCCCCCCCCC[P+](CCCC)(CCCC)CCCC`, the result was inactive.
`CCc1cc(Cc2cc(CC)c(N)c(CC)c2)cc(CC)c1N`: the AC50 was 0.886 µM (active).
Take `CC(C)(C)c1cc(Cc2cc(C(C)(C)C)c(O)c(C(C)(C)C)c2)cc(C(C)(C)C)c1O`: the result was inactive.
The same measure, in the same setting: the result for `O=C1OC(=O)c2ccc3c4c(ccc1c24)C(=O)OC3=O` reads “inactive”; that for `Cc1ccc(O)cn1`, “inactive”.
Consider `CCOC(OCC)OCC`, for which the compound was classed as inactive.
For `Brc1ccccn1`, the call was inactive.
Still for that read-out and setting: in the case of `O=S(=O)(O)CCC(F)(F)C(F)(F)C(F)(F)C(F)(F)F` it was “inactive”; in that of `C[C@]12CC[C@H]3C(=CCc4cc(O)ccc43)[C@@H]1CCC2=O`, “inactive”.
Consider `CCCCC(CC)COC(=O)c1ccc(N(C)C)cc1` (stereo unspecified), for which the AC50 was 30.3 µM (active).
In the case of `O=S(=O)(O)c1ccc(Cl)cc1`, the compound was called inactive.
Take `N#Cc1ccccc1O`: the compound was classed as inactive.
Regarding `O=C1c2c(O)ccc(Nc3ccc(CCO)cc3)c2C(=O)c2c([N+](=O)[O-])ccc(O)c21`, the AC50 is 13 µM (active).
As to `O=c1[nH]cccc1O`, the compound was called inactive.
As to `CCOCN(C(=O)CS(=O)(=O)O)c1c(C)cccc1CC`, the outcome was inactive.
On to `c1ccc(C[P+](c2ccccc2)(c2ccccc2)c2ccccc2)cc1`, for which the result was inactive.
Same read-out and setting: in the case of `CCc1ccc(C)nc1` it was “inactive”; in that of `Nc1c(Br)cc([N+](=O)[O-])cc1Br`, “inactive”.
Consider `CCCCCCCC/C=C\CCCCCCCC(=O)OCC(O)CO` (stereo unspecified), for which the AC50 was 27.3 µM (active).
For the compound `Cc1ccc([N+](=O)[O-])c(C)c1`, the result was inactive.
Turning to `Brc1nc2ccccc2s1`, the AC50 was 23.5 µM (active).
Consider `O=C1c2ccccc2C(=O)c2c(Cl)cccc21`, for which the compound was called inactive.
With `OCCCCC(F)(F)C(F)(F)C(F)(F)C(F)(F)F`, the compound was called inactive.
`CCC/C=C/CO`: the outcome was inactive.
`CCCCOC(=O)[C@H](C)O`: the result was inactive.

In the next assay the target is Nuclear receptor subfamily 1 group I member 2 (Homo sapiens) (UniProt O75469). Put plainly: ATG_PXR_TRANS: Attagene TRANS-FACTORIAL HepG2 Assay for human Pregnane X Receptor (PXR) (AID 2283008).
Nuclear receptor subfamily 1 group I member 2 (Homo sapiens), sequence (O75469 whole entry, looked up): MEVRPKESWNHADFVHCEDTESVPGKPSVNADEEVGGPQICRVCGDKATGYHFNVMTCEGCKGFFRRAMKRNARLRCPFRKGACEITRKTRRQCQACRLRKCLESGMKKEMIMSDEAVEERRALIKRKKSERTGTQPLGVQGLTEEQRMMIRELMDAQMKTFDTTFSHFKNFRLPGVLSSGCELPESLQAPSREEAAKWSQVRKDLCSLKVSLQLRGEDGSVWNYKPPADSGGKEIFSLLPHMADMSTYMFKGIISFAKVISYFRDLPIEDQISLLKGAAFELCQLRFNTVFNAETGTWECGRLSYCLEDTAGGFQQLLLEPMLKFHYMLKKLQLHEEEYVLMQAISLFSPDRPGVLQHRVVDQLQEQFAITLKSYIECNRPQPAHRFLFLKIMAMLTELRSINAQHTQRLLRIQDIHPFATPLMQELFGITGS
Settings: not given
The procedure, abridged:
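HepG2 cells transiently transfected with GAL4-UAS reporter units and PXR-Gal4 chimera, exposed 24 h. Reporter mRNA quantified by RT-PCR, fluorescent labelling, HpaI digestion and capillary electrophoresis; gain of signal vs DMSO.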
On to `CCOC(=O)C1CC(=O)C(=C(O)C2CC2)C(=O)C1` (stereo unspecified), for which the call was inactive.
Consider `Oc1ccc(C2(c3ccc(O)c(C4CCCCC4)c3)CCCCC2)cc1C1CCCCC1`, for which the AC50 is 0.977 µM (active).
Turning to `N#CCCOCCC#N`, the call was inactive.
For `CCCCCCCCCCCCCC[P+](CCCC)(CCCC)CCCC`, the result was inactive.
Take `CCc1cc(Cc2cc(CC)c(N)c(CC)c2)cc(CC)c1N`: the AC50 was 1.08 µM (active).
Turning to `CC(C)(C)c1cc(Cc2cc(C(C)(C)C)c(O)c(C(C)(C)C)c2)cc(C(C)(C)C)c1O`, the AC50 was 0.631 µM (active).
As to `O=C1OC(=O)c2ccc3c4c(ccc1c24)C(=O)OC3=O`, the compound was classed as inactive.
Regarding `Cc1ccc(O)cn1`, the call was inactive.
As to `Brc1ccccn1`, the call was inactive.
Still for that read-out and setting: the result for `O=S(=O)(O)CCC(F)(F)C(F)(F)C(F)(F)C(F)(F)F` reads “inactive”.
Regarding `C[C@]12CC[C@H]3C(=CCc4cc(O)ccc43)[C@@H]1CCC2=O`, the AC50 was 26.6 µM (active).
Take `CCCCC(CC)COC(=O)c1ccc(N(C)C)cc1` (stereo unspecified): the AC50 was 27.2 µM (active).
Consider `CN(C)C(C)(C)CO`, for which the compound was called inactive.
The same measure, in the same setting: in the case of `N#Cc1ccccc1O` it was “inactive”.
On to `CN(N=O)C(=O)N[C@@H]1[C@@H](O)[C@H](O)[C@@H](CO)O[C@@H]1O`, for which the compound was called inactive.
As for `O=C1c2c(O)ccc(Nc3ccc(CCO)cc3)c2C(=O)c2c([N+](=O)[O-])ccc(O)c21`, the AC50 was 6.55 µM (active).
Turning to `CC(=O)CCC(C)C`, the compound was called inactive.
Turning to `CCOCN(C(=O)CS(=O)(=O)O)c1c(C)cccc1CC`, the call was inactive.
As to `c1ccc(C[P+](c2ccccc2)(c2ccccc2)c2ccccc2)cc1`, the compound was classed as inactive.
As to `Nc1c(Br)cc([N+](=O)[O-])cc1Br`, the AC50 was 26.8 µM (active).
On to `CC(=O)c1ccccc1N`, for which the outcome was inactive.
On the same count and under the same terms, in the case of `OCC1CCCO1` (stereo unspecified) it was “inactive”; in that of `CCCCCCCC/C=C\CCCCCCCC(=O)OCC(O)CO` (stereo unspecified), “inactive”.
Turning to `Cc1ccc([N+](=O)[O-])c(C)c1`, the call was inactive.
Turning to `O=C1c2ccccc2C(=O)c2c(Cl)cccc21`, the AC50 is 2.73 µM (active).
As to `CCC/C=C/CO`, the compound was called inactive.
For `CC(=O)C=O`, the result was inactive.
